# Compound activity deposited in PubChem BioAssay by National Center for Advancing Translational Sciences (NCATS).
# HEK cytotox = kills HEK 293 cells; HEK 293 viability, ATP luminescence (CellTiter-Glo), 48-72 h; hit rate 6.6% among 94,000; Potency, µM (series often up to 115 µM), for inactives: at the top dose activity change, negative = cytotoxicity, actives largely listed as inhibitors; note: nearly all actives have a fitted effect of over 60% in size
#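 HEK 293 cells at 250 cells/well were exposed to compounds by pintool transfer for 48 or 72 hr at 37 degree Celsius, 5% CO2. Viability was read as ATP-coupled luminescence with CellTiter-Glo after 10 min at room temperature.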
# SNCA viab count = counter-screen for SNCA expression inhibitors: cell viability. Potency, µM (doses to about 57.1 µM), for inactives: at the highest dose activity change, negative = cytotoxicity, actives largely listed as cytotoxic. hit rate 0.12% among 150,000. HEK-293-SNCA-luc viability, GF-AFC fluorescence, 24 h;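 note: 0% = DMSO-treated cells and -100% = medium-only wells without cells; nearly all actives have a fitted effect of over 30% in size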
#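 HEK-293-SNCA-luc cells (1500/well) plated 24 h, then exposed 24 h to a dilution series; GF-AFC added 30 min at 37C, fluorescence 405/540 nm; normalised to medium-only and DMSO wells, Hill fit.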
# NPR1 antag = blocks ANP-stimulated signaling of human Npr1 receptor | P16066 | HEK293 hNpr1 GloSensor cGMP, ANP-stimulated luminescence | Potency, µM (series often up to 46.3 µM), without a hit: at the top dose activity change, negative = inhibition, actives largely listed as inhibitors | hit rate 1.6% among 76,000; calls by dose curve; note: nearly all actives have a fitted effect of over 60% in size
# Target sequence (P16066 whole entry, looked up): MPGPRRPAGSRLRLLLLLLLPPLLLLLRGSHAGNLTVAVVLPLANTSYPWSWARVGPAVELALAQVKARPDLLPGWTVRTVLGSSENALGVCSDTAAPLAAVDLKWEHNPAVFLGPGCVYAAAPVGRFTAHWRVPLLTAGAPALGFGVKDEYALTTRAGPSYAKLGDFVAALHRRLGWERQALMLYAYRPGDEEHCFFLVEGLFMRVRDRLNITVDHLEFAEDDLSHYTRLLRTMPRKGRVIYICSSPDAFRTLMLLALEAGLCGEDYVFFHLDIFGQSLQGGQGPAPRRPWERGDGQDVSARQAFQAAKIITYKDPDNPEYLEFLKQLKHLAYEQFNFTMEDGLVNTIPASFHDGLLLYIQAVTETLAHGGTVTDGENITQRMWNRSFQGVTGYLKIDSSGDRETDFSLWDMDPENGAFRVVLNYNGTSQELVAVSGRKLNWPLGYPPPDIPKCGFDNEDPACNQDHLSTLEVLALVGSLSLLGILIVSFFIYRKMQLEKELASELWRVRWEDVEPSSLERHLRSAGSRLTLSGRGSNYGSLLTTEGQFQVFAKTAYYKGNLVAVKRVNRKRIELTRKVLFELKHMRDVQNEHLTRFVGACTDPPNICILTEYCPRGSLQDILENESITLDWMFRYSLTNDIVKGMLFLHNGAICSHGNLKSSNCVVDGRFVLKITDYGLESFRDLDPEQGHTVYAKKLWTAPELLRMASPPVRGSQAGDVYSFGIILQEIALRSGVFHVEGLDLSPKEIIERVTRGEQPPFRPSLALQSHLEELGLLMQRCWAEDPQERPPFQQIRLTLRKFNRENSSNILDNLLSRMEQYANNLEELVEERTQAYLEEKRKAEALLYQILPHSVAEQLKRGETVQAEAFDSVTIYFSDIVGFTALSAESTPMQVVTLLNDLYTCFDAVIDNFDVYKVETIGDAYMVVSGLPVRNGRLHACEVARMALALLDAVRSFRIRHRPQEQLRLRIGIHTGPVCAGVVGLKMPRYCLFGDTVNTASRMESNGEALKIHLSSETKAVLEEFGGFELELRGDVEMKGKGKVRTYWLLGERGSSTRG
#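 HEK293 cells stably expressing human Npr1 and cGMP GloSensor pGS-40F, loaded 2 h with 2% GloSensor reagent, given compound 30 min at room temperature. Luminescence read before and 20 min after 0.1 nM hNppA.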
# NIH3T3 tox = cytotoxic compounds in NIH 3T3 cells. hit rate 4.3% among 94,000. AID 1345082. NIH 3T3 viability, CellTiter-Glo ATP luminescence, 48-72 h. Potency, µM (titrated, usually from 96.7 µM), for the others: at the highest dose activity change, negative = cytotoxicity, hits mostly inhibitors; note: nearly all actives have a fitted effect of over 55% in size
#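 Viability of NIH 3T3 cells after 48 or 72 hr compound treatment at 37 °C was assessed by CellTiter-Glo, with luminescence imaged following a 10 min room-temperature step.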
# SNCA expr inh = SNCA gene expression inhibition. HEK-293 SNCA-luciferase knock-in, luminescence, 24 h. Potency, µM (titrated, usually from 57.2 µM), without a hit: at the top dose activity change, negative = inhibition, usual class: inhibitors. hit rate 0.17% among 140,000;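 note: plate controls were DMSO cells for no effect and cell-free wells for full effect; nearly all actives have a fitted effect of over 45% in size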
# Luciferase inh = Photinus pyralis luciferase inhibition; purified P. pyralis luciferase, luminescence, biochemical; Potency, µM (top dose mostly 115 µM), hits mostly inhibitors; P08659; hit rate 2.5% among 76,000; AID 1347043; note: nearly all actives have a fitted effect of over 65% in size
#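 FLuc 10nM, D-luciferin 10uM, ATP 10uM, Mg acetate 10mM, Tris acetate pH 7.5, Tween/BSA; cpd qHTS; enzyme added last; CCD luminescence.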
# Numbers without * were called inactive; i = inactive; u = inconclusive; x = no result shown; ! = not confirmed by another sample; [ ] = another dose, or the depositor's remark. An excerpt weighted towards active compounds, which were near 7.4% of everything screened. Unless noted, calls come from the whole dose curve; as a rule, active = well fitted curve in the direction sought with a large enough effect; inconclusive = small, poorly fitted or top-dose-only effect, or another doubt; inactive = no such curve, though single readings can be large; an effect the other way counts as inactive or inconclusive. Unless noted, % is set by controls: 0 for no effect and ±100 for the full control effect; potency is the fitted concentration of half-maximal effect.
SMILES,HEK cytotox,SNCA viab count,NPR1 antag,NIH3T3 tox,SNCA expr inh,Luciferase inh
O=C(NCc1cccs1)C1CCCN1Cc1ccc(-c2cncnc2)cc1 (stereo not given),u,-4%,x,u,-11%,x
CC(C)Oc1cccc2c1c(NC(=O)c1ccn(C)n1)nn2Cc1ccccc1,u,-25%,-8%,u,u,u
O=C(Cc1ccccc1Cl)NC1CCN(c2cc(-c3cccs3)[nH]n2)C1 (stereo not given),u,u,-5%,20µM*,u,i
O=C(c1coc(COc2ccc(F)cc2Cl)n1)N1CCCCO1,u,-6%,-17%,-1%,90%,35µM*
Cc1csc(Nc2ccc3c(n2)CN(CCOc2ccccc2)C(=O)CO3)n1,u,-8%[87.6 µM],-3%[70.6 µM],u,-15%[87.6 µM],i
COc1ccc(-c2cc(-c3cnc4[nH]ccc4c3)cn3cncc23)cc1,u,-7%[87.6 µM],-19%[70.6 µM],79µM*,13%[87.6 µM],u
CN1CCC2(C1)CN(Cc1ccccc1)c1ccc(C(=O)NC3CCCCC3)cc12 (stereo not given),79µM*,-4%[87.6 µM],-1%[70.6 µM],u,16%[87.6 µM],i
CC#CCn1cc2c3c(cccc31)[C@H](CC(C)C)N[C@H](C(=O)NC1CC1)C2,89µM*,u,-11%[70.6 µM],u,u,i
O=C(NC1C[C@H]2CC[C@@H](C1)N2C(=O)C1CCCCCC1)c1ccc(F)cc1 (stereo not given in full),-7%,u,x,-18%,8%,x
CN1CCN(C(=O)c2cn3cc(-c4ccc(F)cc4)sc3n2)CC1,u,-15%[87.6 µM],x,79µM*,126%[87.6 µM],x
COc1cc(-c2ccnc3nc(CCC4CCCC4)nn23)cc(OC)c1OC,-22%,u,-7%,5.6µM*,-18%,i
O=C(C1CCCN(Cc2cccc(-c3ccsc3)c2)C1)N1CCN(c2ncccn2)CC1 (stereo not given),32µM*,x,x,u,x,x
CC1(C)[C@H](Cc2cc(CN3CCOCC3)on2)C[C@@H]1NCc1ccc(CO)o1,i,0%[87.6 µM],-3%[70.6 µM],i,-11%[87.6 µM],i
CC1(c2ccccc2)N(Cc2ccccc2F)C(=O)OC12CCN(C(=O)CN1CCOCC1)CC2 (stereo not given),4%,9%,3%,22µM*,8%,i
Cn1ccc2c(C(=O)NCc3cccnc3)nc(-c3ccccc3C(F)(F)F)cc21,71µM*,-21%[87.6 µM],-3%[70.6 µM],45µM*,-6%[87.6 µM],i
CC1(C)OC2=C(C(=O)c3ccccc3C2=O)[C@H](NCc2ccccc2)[C@H]1O,x,14µM*,x,x,12µM*,x
CC(C)(C)c1ccc(C(=O)Nc2nc3c(s2)C[C@@H]2[C@](C)(CO)[C@H](O)CC[C@@]2(C)[C@@H]3CC(=O)NC2CC2)cc1,45µM*,-16%,3%,45µM*,-12%,45µM*
CCN1c2cc(C(=O)Nc3ccc(Cl)c(C)c3)ccc2C(=O)N2CCCCC21 (stereo not given),16µM*,u,4%,u,-29%,i
Cc1cc2nc3n(c(=O)c2n1CC(=O)Nc1ccc(F)cc1)CCCCC3,u,-9%,2%,u,16%,i
Cc1ccc(NC(=O)N2CCCC(c3noc(COc4ccccc4)n3)C2)c(C)c1 (stereo not given),u,-6%,13µM*,u,11%,u
O=C(NC1CC1)c1nc2cccnc2n(CCc2ccccc2)c1=O,56µM*,-5%[87.6 µM],x,-32%[138 µM],u,x
CC(C)N1CC(C(=O)NCc2ccc(Cl)cc2)NC1=O (stereo not given),u,6%[12.5 µM],x,-30%[138 µM],10%[87.6 µM],x
CN1CCN(CC2(O)CCC3(CCN(S(=O)(=O)N(C)C)CC3)CC2)CC1,-10%,21%,x,-24%,8%,x
O=C1COCC2(CN(c3ccc(C(F)(F)F)cn3)C2)CN1c1ccc(F)cc1,u,6%[87.6 µM],-3%[70.6 µM],u,-10%[87.6 µM],i
COc1ccccc1-c1cccc(CN2CCCC(C(=O)N3CCCCC3)C2)c1 (stereo not given),79µM*,-14%,x,u,-6%,x
SMILES,HEK cytotox,SNCA viab count,NPR1 antag,NIH3T3 tox,SNCA expr inh,Luciferase inh
O=C(c1ccc2c(c1)OCO2)N1CCn2c(nnc2-c2ccc(Cl)cc2)C1,2%,0%,x,u,-19%,x
Cc1nn(-c2ccc(F)cc2)c(C)c1[C@@H]1C=C[C@@H](NC(=O)NC(C)C)C1,u,-12%[87.6 µM],u,u,44%[87.6 µM],63µM*
CN1c2cc(C(=O)NCc3nc4ccccc4n3C)ccc2C(=O)N2CCCCCC21 (stereo not given),u,u,-5%,u,-5%,i
NC(=O)c1cccc(CN2CCC3(Cc4ccccc4N(C(=O)C4CCCC4)C3)C2)c1 (stereo not given),79µM*,-16%,x,-29%,-16%,x
Cc1cccc(-c2noc([C@@H]3Cc4nc[nH]c4CN3C(=O)c3ccccc3C(=O)O)n2)c1,-15%[172 µM],-1%[87.6 µM],4%[70.6 µM],-5%[174 µM],-8%[87.6 µM],u
OCc1cccc(-c2cc(-c3ccncc3)c3cncn3c2)c1,25µM*,4%[87.6 µM],-13%[70.6 µM],13µM*,-7%[87.6 µM],i
CN(C)Cc1ccc(C2CCCN2Cc2cccc3nonc23)cc1 (stereo not given),u,2%,5%,-14%,3%,i
CN(Cc1ccc(-c2ccccc2)cc1)Cc1nccs1,u,-11%[87.6 µM],10µM*,u,54%[87.6 µM],45µM*
CC(C)C[C@H](NC(=O)CNC(=O)c1cc(Cl)ccc1Cl)B(O)O,x,u,x,x,0.54µM*,x
COc1ccc(CNC(=O)[C@@H]2Cc3cn(CC4CC4)c4cccc(c34)[C@H](CC(C)C)N2)cc1,u,-2%,4%,u,-30%,i
COc1ccc(-c2cc(C(=O)NCCc3cnc[nH]3)c3c(c2)N(C)CCO3)cc1OC,-29%[172 µM],-16%[87.6 µM],5%[70.6 µM],u,24%[87.6 µM],i
COc1cc(N2CCC(N)CC2)ccc1Nc1ncc(Cl)c(-c2c[nH]c3ccccc23)n1,x,-39%,x,x,x,x
N#Cc1ccc(CN2CC3(Cc4ccccc4C(=O)N3)C2)cc1,u,-1%,x,35µM*,-3%,x
CCc1csc(CNc2cc(C3CC(O)C3)nc(N)n2)n1 (stereo not given),u,-3%,-23%,u,32%,i
CC(C)N1C(=O)C2(CCCC2)C1C(=O)N(C)CCc1ccccn1 (stereo not given),-4%,-5%,-1%,-5%,-18%,i
O=C(NCc1cccc(Cl)c1)c1ccc2nnc(-c3cccc(C(F)(F)F)c3)n2c1,u,u,x,32µM*,u,x
COC(=O)c1ccc2nc(C[C@@H]3C[C@@H](C(C)C)[C@H](CNC4CCOCC4)C=C3C)[nH]c2c1,u,-1%,1%,u,3%,i
O=C(Nc1cccc2ccccc12)O[C@@H]1CO[C@H]2[C@@H]1OC[C@@H]2NS(=O)(=O)c1ccc2ccccc2c1,u,-5%,0%,79µM*,9%,i
O=C1NC2(CN(Cc3cccc4ccccc34)C2)Oc2ccccc21,u,8%[87.6 µM],3%[70.6 µM],u,19%[87.6 µM],i
